Our source for the Potency values is PubChem BioAssay (Tox21).

Several values for one entry are separate records, joined by “and”; a condition that tells them apart may be missing. Equal values may be shown once. Inconclusive results are not listed. Activity calls are given as the source filed them. Unless noted, the call rests on the fitted dose curve; in most records, active means well fitted curve in the direction sought with a large enough effect in the repeat runs; inconclusive means weak or mixed curves; inactive means no such curve, though single readings can be large; an effect the other way counts as inactive or inconclusive.

The nature of assay [1]: qHTS assay for small molecule agonists of the p53 signaling pathway (AID 651631; calls by dose curve; further: nearly all actives have a fitted effect of over 15% in size; further: potency means the concentration at half of the fitted maximal effect). In short, it runs like this: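 Agonist mode screen using a stably integrated beta-lactamase gene under p53 response elements in HCT-116 cells. Compound exposure lasts 16 h at 37 °C; fluorescence intensity is measured following 2 h FRET substrate loading.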
Assay [2] is described as follows: qHTS assay for small molecules that induce genotoxicity in human embryonic kidney cells expressing luciferase-tagged ATAD5 (AID 651632). Further: nearly all actives have a fitted effect of over 15% in size. The gist of the method:
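Increased luciferase signal from ATAD5-tagged reporter cells indicates DNA-damage-driven ATAD5 induction. HEK293T cells are treated for 16 hr at 37C before detection with Amplite.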
For orientation: Quantitative high-throughput screening tests each substance at several concentrations.

Assay [3] in a line: qHTS assay for small molecules that induce genotoxicity in human embryonic kidney cells expressing luciferase-tagged ATAD5 - cell viability (AID 651634; calls by dose curve; further: nearly all actives have a fitted effect of over 25% in size; further: potency means the concentration at half of the fitted maximal effect). In short, it runs like this: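 Cytotoxicity counterscreen in HEK293T cells bearing an ATAD5-luciferase reporter: live-cell protease activity measured by CellTiter-Fluor fluorescence after 15.5 hr compound exposure.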
A short description of assay [4]: qHTS assay for small molecule disruptors of the mitochondrial membrane potential - cell viability (AID 720634; calls by dose curve; further: nearly all actives have a fitted effect of over 20% in size; further: potency means the concentration at half of the fitted maximal effect). The gist of the method: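 After overnight attachment at 37 C, HepG2 cells received compound or DMSO vehicle for 1 hr. Viability is then taken from ATP-driven luminescence following a 30 min room-temperature CellTiter-Glo step.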
Assay [5] is described as follows: qHTS assay for small molecule disruptors of the mitochondrial membrane potential (AID 720635). Further: potency means the concentration at half of the fitted maximal effect. In short, it runs like this:
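HepG2 cells (2,000/well) attached overnight at 37C, then took compound for 1 hr at 37C, 5% CO2. Mito-MPS dye was added for 30 min; fluorescence was read at 490/535 nm (monomers) and 540/590 nm (aggregates).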

Assay [6] in a line: qHTS assay to test for compound auto fluorescence at 535 nm (green) in HepG2 cells (AID 720675).
Assay [7] is described as follows: qHTS assay to test for compound auto fluorescence at 460 nm (blue) in HEK293 cells (AID 720678). Further: potency means the concentration at half of the fitted maximal effect. The gist of the method:
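Intrinsic compound fluorescence is recorded in live HEK293 cultures after overnight incubation at 37C, 5% CO2, using excitation 405 nm and emission 460 nm. Values are referenced to triamterene.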

The nature of assay [8]: qHTS assay to test for compound auto fluorescence at 590 nm (red) in HEK293 cells (AID 720679). In short, it runs like this:
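Red autofluorescence, HEK293 cells: 2,000 cells/well; attach 4-5 hr 37C; add 23 nL cpd or DMSO; incubate o/n 37C 5% CO2; read Ex540/Em590; Rose Bengal sodium reference.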

Assay [9] can be described thus: qHTS assay to test for compound auto fluorescence at 535 nm (green) in HEK293 cells (AID 720680).
Assay [10] can be described thus: qHTS assay to test for compound auto fluorescence at 460 nm (blue) in HEK293 cell free culture (AID 720681). Further: potency means the concentration at half of the fitted maximal effect. The gist of the method: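 Test compounds were pinned into cell-free culture medium (DMEM with 10% FBS) and fluorescence was read directly at Ex/Em 405/460 nm. Signals were expressed as fluorescence equivalents of triamterene, with DMSO vehicle as control.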

The nature of assay [11]: qHTS assay to test for compound auto fluorescence at 535 nm (green) in HEK293 cell free culture (AID 720682). The gist of the method:
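No cells present: wells hold DMEM supplemented with 10% FBS, into which compound or vehicle is pinned. Green emission is then recorded (485 nm excitation, 535 nm emission) and scaled to fluorescein.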

Assay [12] can be described thus: qHTS assay to test for compound auto fluorescence at 590 nm (red) in HEK293 cell free culture (AID 720683). In short, it runs like this:
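Tox21 10K library compounds were pinned into cell-free DMEM with 10% FBS and fluorescence was read at excitation 540 nm. Activity is expressed as Rose Bengal sodium equivalency.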

Assay [13] in a line: qHTS assay to test for compound auto fluorescence at 590 nm (red) in HepG2 cell free culture (AID 720684). The gist of the method: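 Red fluorescence (540 nm excitation, 590 nm emission) was measured after compound transfer into cell-free MEM supplemented with 10% FBS. Values are equivalencies against Rose Bengal sodium.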
The nature of assay [14]: qHTS assay to test for compound auto fluorescence at 460 nm (blue) in HepG2 cell free culture (AID 720685). Further: potency means the concentration at half of the fitted maximal effect. In short, it runs like this: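 Compound (23 nL) or DMSO pinned into cell-free MEM with 10% FBS; blue fluorescence read at 405/460 nm excitation/emission, expressed as auto-fluorescence equivalency to triamterene.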
Assay [15] is described as follows: qHTS assay to test for compound auto fluorescence at 535 nm (green) in HepG2 cell free culture (AID 720686).
Assay [16] in a line: qHTS assay to test for compound auto fluorescence at 460 nm (blue) in HepG2 cells (AID 720687). Further: potency means the concentration at half of the fitted maximal effect. The gist of the method:
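Cells (2,000/well in MEM with 10% FBS) attached overnight at 37 C, then were exposed to compound or DMSO for 1 hr at 37 C, 5% CO2. Fluorescence read at Ex/Em 405/460 nm, expressed as triamterene-equivalent signal.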

In assay [17] the target is Glucocorticoid receptor (Homo sapiens) (UniProt P04150). Nature of the assay: qHTS assay to identify small molecule agonists of the glucocorticoid receptor (GR) signaling pathway (AID 720691; active means well fitted activation curve with a large enough effect in the signal ratio in the repeat runs, not every such curve was filed as active; the % refers to the signal ratio). Conditions: GR-bla HeLa, beta-lactamase reporter ratio, 18 h; activation: at 62.4 µM (top of the series). The gist of the method: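 Agonist mode in a HeLa line carrying a GRE-controlled beta-lactamase reporter. Compounds act for 18 h at 37 C before a 2 h room-temperature FRET substrate step and fluorescence reading.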
Glucocorticoid receptor (Homo sapiens), sequence (P04150 whole entry, looked up): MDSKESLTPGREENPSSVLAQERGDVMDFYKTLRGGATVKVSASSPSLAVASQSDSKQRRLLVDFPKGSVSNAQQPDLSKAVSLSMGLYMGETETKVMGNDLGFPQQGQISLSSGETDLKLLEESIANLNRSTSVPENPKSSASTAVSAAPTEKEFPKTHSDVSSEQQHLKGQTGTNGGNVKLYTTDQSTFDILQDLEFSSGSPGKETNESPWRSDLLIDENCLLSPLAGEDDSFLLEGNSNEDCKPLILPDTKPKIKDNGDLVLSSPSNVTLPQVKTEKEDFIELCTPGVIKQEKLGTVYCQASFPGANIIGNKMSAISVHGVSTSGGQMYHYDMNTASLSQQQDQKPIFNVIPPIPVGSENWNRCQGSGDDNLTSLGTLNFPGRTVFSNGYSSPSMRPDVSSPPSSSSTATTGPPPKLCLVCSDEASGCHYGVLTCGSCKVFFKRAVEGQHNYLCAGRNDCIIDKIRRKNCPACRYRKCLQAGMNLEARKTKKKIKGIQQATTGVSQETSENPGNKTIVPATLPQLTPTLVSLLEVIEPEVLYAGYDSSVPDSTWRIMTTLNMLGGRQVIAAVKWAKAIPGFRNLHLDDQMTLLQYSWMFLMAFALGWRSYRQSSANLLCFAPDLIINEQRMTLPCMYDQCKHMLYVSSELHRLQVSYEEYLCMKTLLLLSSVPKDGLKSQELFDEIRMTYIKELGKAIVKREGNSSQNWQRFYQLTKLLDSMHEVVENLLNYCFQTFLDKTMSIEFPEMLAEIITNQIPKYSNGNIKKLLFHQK

The nature of assay [18]: qHTS assay to test for compound auto fluorescence at 590 nm (red) in HepG2 cells (AID 720674). The gist of the method:
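Rose Bengal sodium served as the red fluorophore standard. HepG2 monolayers (overnight attachment, MEM with 10% FBS) were exposed to test compounds for 1 hr at 37 C and read at Ex 540/Em 590 nm.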

Assay [19] has as its target Glucocorticoid receptor (Homo sapiens) (UniProt P04150). Nature of the assay: qHTS assay to identify small molecule antagonists of the glucocorticoid receptor (GR) signaling pathway (AID 720692; active means well fitted inhibition curve with a large enough effect in the signal ratio in the repeat runs, not every such curve was filed as active; the % refers to the signal ratio; further: potency means the concentration at half of the fitted maximal effect). In short, it runs like this:
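Cells plated, rested 4 h at 37 C/5% CO2; compounds in DMSO pin-transferred; dexamethasone added to 5 nM final; 18 h at 37 C; B/G FRET substrate added, 2 h room temperature; fluorescence measured.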

Assay [20] in a line: qHTS assay for small molecule agonists of the p53 signaling pathway - cell viability (AID 651633; calls by dose curve; further: nearly all actives have a fitted effect of over 30% in size; further: potency means the concentration at half of the fitted maximal effect). The gist of the method:
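p53RE-bla cells, seeded at 4,000 per well and rested 5 h at 37 C/5% CO2, received compounds in DMSO for 16 h at 37 C. CellTiter-Glo was then added, and luminescence was read after 30 min at room temperature to gauge cytotoxicity.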
Tags describe the fitted curve by direction and shape or compound fluorescence and quenching.

Take `CCC(C)(C)c1cc(O)c(C(C)(C)CC)cc1O`: the Potency was 54.5 µM (active) in [1], 48.6 µM (active) in assay [3] and 4.86 µM (active) in assay [5]. Further, the Potency entry in assay [2], in assay [4], in [6], in assay [7], in assay [8] and in assay [9] was “inactive” in each case. In addition, the Potency result in assay [10], in assay [11], in assay [12], in assay [13], in [14] and in [15] was “inactive” each time. For the same molecule, the Potency entry in assay [16] and in assay [17] was “inactive” in each case.
Turning to `CCC(C)c1cc([N+](=O)[O-])cc([N+](=O)[O-])c1OC(=O)OC(C)C` (stereo not given), the Potency in assay [1] is 30.6 µM (active); in [3], 61.1 µM (active); in [4] it was 21.7 µM (active); in [5], 3.06 µM (active). Also, the Potency result in assay [2], in [18], in assay [6], in [7], in assay [9] and in [10] was “inactive” throughout. Besides, the Potency entry in assay [11], in assay [12], in assay [13], in assay [14], in assay [15] and in [16] was “inactive” throughout. In addition, the Potency result in [17] is “inactive”.
`CC(C)c1cccc(C(C)C)c1N1C(=O)c2ccc(O)cc2C1=O`: the Potency in assay [1] was 1.54 µM (active); in [4], 9.69 µM (active); in [5] it was 1.22 µM (active); in assay [7] it was 39.8 µM [fluorescent] (active); in [10], 35.5 µM (active); in [14] it was 39.8 µM [fluorescent] (active). In addition, the Potency in assay [16] is 35.5 µM [fluorescent] (active); in assay [19], 38.9 µM (active). Besides, the Potency entry in assay [2], in assay [3], in assay [18], in assay [6], in [8] and in assay [9] was “inactive” throughout. The Potency entry in [11], in assay [12], in assay [13] and in assay [15] was “inactive” in each case.
On to `O=C(O)CC(=O)O`, for which the Potency result in [1], in assay [2], in assay [3], in [18], in [6] and in [7] was “inactive” throughout. Besides, the Potency result in assay [8], in assay [9], in [10], in assay [11], in assay [12] and in [13] was “inactive” throughout. Moreover, the Potency entry in [14], in [15] and in assay [17] was “inactive” in each case.
Turning to `CCCN(CCc1cccs1)[C@H]1CCc2c(O)cccc2C1`, the Potency result in assay [2], in [20], in assay [3], in assay [4], in [18] and in [6] was “inactive” in each case. The Potency result in assay [7], in [8], in assay [9], in [10], in assay [11] and in assay [12] was “inactive” in each case. The Potency entry in assay [13], in assay [14], in assay [15], in [16], in assay [17] and in assay [19] was “inactive” in each case. The Potency in assay [5] is 24.8 µM (active).
Regarding `CCCCCCCCCCCCOC(=O)c1cc(O)c(O)c(O)c1`, the Potency in [1] was 68.3 µM (active) and 61.1 µM (active); in assay [20], 48.3 µM (active) and 48.6 µM (active); in assay [3] it was 60.9 µM (active) and 13.7 µM (active); in assay [4], 60.9 µM (active) and 54.5 µM (active); in assay [5] it was 3.05 µM (active) and 4.33 µM (active). Moreover, the Potency entry in assay [18], in [6], in assay [7], in assay [8], in assay [9] and in assay [10] was “inactive” in each case. Also, the Potency entry in assay [11], in assay [12], in assay [13], in assay [14], in assay [15] and in assay [16] was “inactive” in each case.
For the molecule `CCc1cccc(C)c1`, the Potency result in assay [1], in assay [2], in assay [3], in [4], in [18] and in [6] was “inactive” each time. Besides, the Potency entry in assay [7], in assay [9], in assay [10], in assay [11], in assay [12] and in assay [13] was “inactive” throughout. The Potency entry in [14], in assay [15], in [16], in assay [17] and in [19] was “inactive” throughout.
